Laboratory results reported in PubChem BioAssay AID2315 (National Center for Advancing Translational Sciences (NCATS), 2010).
The campaign covered roughly 290,000 compounds. About 27,000 (9.3%) were called active. The list comes from a sample in which actives are over-represented; it also holds similar structures and randomly drawn compounds. Values without a mark were called inactive. Rule as the data show it: active = inhibition mostly above about 28% (no sharp cut-off); inactive = mostly below about 43%.

test: A qHTS for Small Molecule Inhibitors of Shiga Toxin; details: Vero cells, Shiga toxin protein synthesis inhibition reporter; at 38.7 µM, active compounds read high; also: 0% is about no effect

SMILES	inhibition
Cc1cccc(NC(=O)c2nc(S(=O)(=O)Cc3ccccc3)ncc2Cl)c1	34.1% (active)
O=C(Nc1ccccc1)Nc1ccccc1C(=O)NCc1ccco1	17.2%
COc1ccc(CN2CCC(=O)c3ccccc3S2(=O)=O)cc1	-3.72%
COc1cccc(CNC(=O)C2CC(=O)N(C3CCCCCCC3)C2)c1 (stereo not given)	-10.4%
COc1cccc(-n2c(=S)sc3c(=O)n(-c4ccccc4C)c(SCC(=O)O)nc32)c1	20.4%
O=C(Nc1cccnc1Cl)c1cc(-c2ccccc2O)on1	73.1% (active)
C=C(C)CSc1nnc(-c2ccc(C)cc2)n1N	130% (active)
COC(=O)c1sccc1NC(=O)c1cc(OC)c(OC)c(OC)c1	14.1%
Cc1ccc2c(c1)C(c1ccccc1)N(C(=O)c1ccc(F)cc1)CC(=O)N2 (stereo not given)	-4.25%
COC(=O)c1cc(NC(=O)c2cc(C(C)(C)C)nn2Cc2cccc(C)c2)ccc1N1CCOCC1	-6.65%
O=c1ccc(-c2ccc(S(=O)(=O)Nc3ccccc3)o2)n[nH]1	-5.64%
CCS(=O)(=O)N1Cc2ccccc2CC1C(=O)Nc1nc2ccc(F)cc2s1 (stereo not given)	99.4% (active)
CCCc1nnc(NC(=O)c2cc(OC)cc(OC)c2)s1	34.6%
COC(=O)c1ccccc1NC(=O)c1ccc(C#N)cc1	8.5%
O=C(c1cc(-c2ccc(O)cc2)on1)N1CCOCC1	62% (active)
Nc1nonc1-n1nnc(C(=O)N/N=C\c2ccncc2)c1CN1CCCCC1	-10.8%
Cc1ccc(S(=O)(=O)Nc2nc3ccccc3s2)cc1[N+](=O)[O-]	-15.3%
COc1ccc(/C=C/C(=O)OCC(=O)Nc2cccc(Oc3ccccc3)c2)c(OC)c1	-4.44%
COc1ccc(NC(=O)NCCN2CCN(c3ccc(C)cc3)CC2)c(Cl)c1	-4.91%
CNS(=O)(=O)c1cccc(C(=O)NC2CCCc3ccccc32)c1 (stereo not given)	2.04%
COC(=O)c1ccc(CSc2nc3cc(Cl)ccc3o2)cc1	-12.3%
CCOC(=O)C(C)n1cnc2c(nnn2-c2cccc(OC)c2)c1=O (stereo not given)	41% (active)
COc1c(Cl)cc(C(=O)Nc2ccc(Cl)cn2)cc1Cl	8.12%
CCc1ccc(-c2cc(C(=O)NCc3ccco3)c3ccccc3n2)s1	41.4%
O=C(c1ccc(Cl)cc1)c1cnc(Nc2ccccc2)s1	25.6%

SMILES	inhibition
COc1cccc(CNS(=O)(=O)c2ccc3c(c2)N(C(C)=O)CCS3)c1	-13.7%
COc1cc(Cl)c(C)cc1NC(=O)CN1CCCCCC1	14.2%
NC(=O)c1ccc(Nc2ccc3nonc3c2[N+](=O)[O-])cc1	-16.8%
O=C(Nc1ccc(N2CCOCC2)cc1)c1ccc2c(c1)OCO2	76.4% (active)
O=C(CSc1nnc2n1CCCN2)c1ccccc1	53.5% (active)
COCCNC(=O)c1ccc(N2CCC3(CC2)OCCO3)c([N+](=O)[O-])c1	7.01%
O=C(CS(=O)(=O)Cc1ccccc1)NCC1CCCO1 (stereo not given)	-4.38%
CC1(C(=O)N/N=C/c2cc3c(cc2Br)OCO3)CC1(Br)Br (stereo not given)	-11.8%
O=C(NCCN1CCOCC1)c1c(F)c(F)c(F)c(F)c1F	33.6%
Cc1ccsc1/C=N/Nc1ccc(Cl)nn1	17.1%
CCc1ccccc1OCC(=O)Nc1ccc2c(c1)OCCO2	54.9% (active)
COc1cccc(NC(=O)NCc2ccc(F)cc2)c1	43.7% (active)
CC1C(=O)Nc2ccccc2N1C(=O)c1ccc(F)cc1F (stereo not given)	26.5%
CC(=O)N1c2ccc(S(=O)(=O)N3CCC(C(=O)NC4CCCCC4C)CC3)cc2CC1C (stereo not given)	-11.2%
COc1cccc(NC(=O)CCc2nnc3ccc(N4CCC(C)CC4)nn23)c1	2.02%
CCN(CC)S(=O)(=O)c1cc(C(=O)Nc2ccccn2)ccc1C	119% (active)
O=C(O)c1ccc(S(=O)(=O)N2CCC(Cc3ccccc3)CC2)cc1	-10.1%
Cc1cc(C)cc(OCC(=O)NNC(=O)c2cc3ccccc3oc2=O)c1	38.5%
O=C(/C=C/Nc1ccccc1)c1cnc(-c2ccccc2)s1	-10.9%
COc1ccccc1OC(C)C(=O)Nc1ccc(S(=O)(=O)Nc2nccs2)cc1 (stereo not given)	-4.41%
Cc1c(CC(=O)N2CCN(C(=O)C3COc4ccccc4O3)CC2)c(=O)oc2c(O)c(O)ccc12 (stereo not given)	6.52%
O=C(CSc1nnc(-c2ccccc2O)o1)NC1CCCCC1	-7.64%
Cc1ccnc(NC(=O)CCCOc2ccccc2)c1	31.5%
C=CCNC(=O)/C=C/c1ccc(C(C)C)cc1	96.1% (active)
COc1ccc(C(=O)NC(=S)N2CCCCC2c2cccnc2)cc1OC (stereo not given)	-4.75%

SMILES	inhibition
O=C(OCC#CCSc1nnc(-c2ccncc2)o1)c1sc2ccccc2c1Cl	-13.4%
COCCCNc1nc2ccccc2nc1NS(=O)(=O)c1ccc(F)cc1	2.37%
CC(=O)c1ccccc1OCc1ccc(C(=O)c2ccccc2)cc1	10.9%
Cc1ccccc1NC(=S)NNC(=O)c1cccc(Br)c1	48.8%
Cc1cc(Cl)c2oc(C(=O)N3CCC(O)(c4ccccc4)CC3)c(C)c2c1	18.3%
O=C(CN1CCCC1)Nc1sc2c(c1C(=O)Nc1ccccc1)CCCC2	-10.4%
COc1ccc(NS(=O)(=O)c2ccc(NC(=S)NC(=O)CC(C)C)cc2)cc1	-7.41%
Cc1[nH]c2c(C(=O)N3CCCC(CCC(=O)NCc4ccccc4F)C3)cccc2c1C (stereo not given)	16.4%
CCC(C)N(C)C1CCN(C(=S)Nc2ccc(OC)cc2)CC1 (stereo not given)	-9.08%
CCOc1ccc2nc(N(CCCN(C)C)C(=O)c3ccc(C(=O)c4ccccc4)cc3)sc2c1	-6%
Cc1ccc(NC(=O)CN2C(=O)NC(C)(c3ccc(Cl)cc3)C2=O)c(Br)c1 (stereo not given)	-4.27%
Cc1ccc(NC(=O)O/N=C/c2cccc([N+](=O)[O-])c2)cc1	70.8% (active)
CCOC(=O)C1CCCN(S(=O)(=O)c2ccc(-n3cnnn3)c(C)c2)C1 (stereo not given)	-3%
O=C(NCc1ccccn1)c1cc(-c2ccccc2Cl)on1	162% (active)
CCC(CC)c1nnc(NC(=O)/C=C/c2ccco2)s1	20%
Cc1cc2oc(=O)cc(CN3CCN(Cc4ccccc4)CC3)c2cc1C	-3.23%
COc1ccc(-c2nc(CCNC(=O)c3ccc(Br)o3)cs2)cc1	20.3% (active)
O=C(CN(c1cc(C(F)(F)F)ccc1Cl)S(=O)(=O)c1ccccc1)NCc1cccnc1	-32%
C/C=C/C(=O)OCc1csc(CC(=O)Nc2ccccc2C)n1	-12.5%
Cc1oc2nc(SCC(=O)Nc3ccc(S(N)(=O)=O)cc3)nc(NC(=O)c3ccccc3)c2c1C	-13.4%
O=C(COC(=O)c1ccc(Cl)nc1)NCc1cccs1	-3.54%
Cc1ccc(C(=O)OCc2nc(N)nc(Nc3ccccc3C)n2)cc1	-11.7%
CC(=O)Nc1ccc(NC(=S)NC(=O)/C=C/c2ccccc2)cc1	5.78%
CC(C)(C)n1nnnc1C(c1ccccc1F)N1CCN(C(=O)c2ccco2)CC1 (stereo not given)	2.73%
Cc1ccccc1CSCCNC(=O)c1ccc(N(C)S(=O)(=O)c2ccccc2)cc1	-13.5%

SMILES	inhibition
Cc1c(S(=O)(=O)N2CC(C)CC(C)C2)c(=O)n(C)c(=O)n1C (stereo not given)	-33.2%
CC(=O)c1cccc(NC(=O)c2cc(C)nn2-c2ccccc2)c1	30.5%
Cc1ccccc1CSCC(=O)NC(=O)NC(C)(C)C	11%
COc1cccc(CNC(=O)c2cccnc2Sc2ccc(Cl)cc2)c1	-40.4%
CCOC(=O)CNc1nc(Cl)nc(Nc2ccc(OC)cc2OC)n1	26.8%
CCCC(=O)N1CCC(CCC(=O)NC2CC2)CC1	14.8%
O=C(CN(C(=O)c1csnn1)c1cccc(Cl)c1)NC1CCCC1	13.6%
CCOc1cc(C(=O)O)ccc1OCCOc1ccccc1	2.96%
CCN(CC)CCN(C(=O)c1cc(Cl)sc1Cl)c1nc2cc3c(cc2s1)OCO3	6.7%
O=C(CN1CCN(S(=O)(=O)c2cc(Cl)ccc2Cl)CC1)c1ccc(O)c(O)c1	-3.28%
COC(=O)c1c(NC(=O)CCCC(=O)O)sc2c1CCCCC2	-0.986%
COc1ccc(C/C(C)=N/NC(=O)c2cc(C)oc2C)cc1	39.4% (active)
COc1ccc(OC)c(C(=O)c2ccc(C(=O)O)cc2)c1	29.1%
O=C(Cc1cc(=O)[nH][nH]1)N/N=C/c1ccccc1[N+](=O)[O-]	13.6%
CN(c1ccc(C(=O)N2CCc3ccccc3C2)cc1)S(C)(=O)=O	52.2% (active)
O=C(c1ccc(CS(=O)(=O)c2ccccc2)o1)N1CCN(c2ccccc2)CC1	-5.16%
CCN1CCN(c2sc(S(C)(=O)=O)nc2S(=O)(=O)c2ccc(Cl)cc2)CC1	-2.05%
Nc1nc(SCC(=O)Nc2cc(C(F)(F)F)ccc2Cl)[nH]c(=O)c1NC(=O)c1ccco1	-1.11%
COc1ccccc1CCNS(=O)(=O)c1cc2c3c(c1)C(C)C(=O)N3CCC2 (stereo not given)	-4.37%
Cc1cc(=O)[nH]c(Nc2cccc(Br)c2)n1	-10.8%
Fc1ccc2nc(Nc3nc4c(s3)CCCC4)sc2c1	72.1% (active)
COc1ccc(S(=O)(=O)N2CCCC(C(=O)Nc3ccc(NC(=O)c4ccccn4)cc3)C2)cc1 (stereo not given)	63.5% (active)
CNC(=O)CN1C(=O)NC(c2ccccc2)(c2ccccc2)C1=O	-7.36%
CCOC(=O)c1c(N)nn(C(=O)c2ccccc2)c1-c1ccccc1	-3.34%
CCCCOc1ccc(-c2nnc(-c3ccco3)o2)cc1	85.9% (active)
